In the supplement of paper PMC11732987, “Enantioselective OTUD7B fragment discovery through chemoproteomics screening and high-throughput optimisation” (Communications Chemistry, 2025):

Assays:
Experiment in all cases: log2 ratio of Biotin-Ahx-Ub-VS probe labelling (fragment/DMSO); higher = less target engagement (more negative = stronger competition), active = hit call of the paper (q ≤ 0.05, log2 ratio ≤ -1)
Conditions in all cases: compound concentration: 200 uM; treatment time: 3 h
USP19 = target: T1, USP19 (UniProt O94966)
T1 sequence (whole entry): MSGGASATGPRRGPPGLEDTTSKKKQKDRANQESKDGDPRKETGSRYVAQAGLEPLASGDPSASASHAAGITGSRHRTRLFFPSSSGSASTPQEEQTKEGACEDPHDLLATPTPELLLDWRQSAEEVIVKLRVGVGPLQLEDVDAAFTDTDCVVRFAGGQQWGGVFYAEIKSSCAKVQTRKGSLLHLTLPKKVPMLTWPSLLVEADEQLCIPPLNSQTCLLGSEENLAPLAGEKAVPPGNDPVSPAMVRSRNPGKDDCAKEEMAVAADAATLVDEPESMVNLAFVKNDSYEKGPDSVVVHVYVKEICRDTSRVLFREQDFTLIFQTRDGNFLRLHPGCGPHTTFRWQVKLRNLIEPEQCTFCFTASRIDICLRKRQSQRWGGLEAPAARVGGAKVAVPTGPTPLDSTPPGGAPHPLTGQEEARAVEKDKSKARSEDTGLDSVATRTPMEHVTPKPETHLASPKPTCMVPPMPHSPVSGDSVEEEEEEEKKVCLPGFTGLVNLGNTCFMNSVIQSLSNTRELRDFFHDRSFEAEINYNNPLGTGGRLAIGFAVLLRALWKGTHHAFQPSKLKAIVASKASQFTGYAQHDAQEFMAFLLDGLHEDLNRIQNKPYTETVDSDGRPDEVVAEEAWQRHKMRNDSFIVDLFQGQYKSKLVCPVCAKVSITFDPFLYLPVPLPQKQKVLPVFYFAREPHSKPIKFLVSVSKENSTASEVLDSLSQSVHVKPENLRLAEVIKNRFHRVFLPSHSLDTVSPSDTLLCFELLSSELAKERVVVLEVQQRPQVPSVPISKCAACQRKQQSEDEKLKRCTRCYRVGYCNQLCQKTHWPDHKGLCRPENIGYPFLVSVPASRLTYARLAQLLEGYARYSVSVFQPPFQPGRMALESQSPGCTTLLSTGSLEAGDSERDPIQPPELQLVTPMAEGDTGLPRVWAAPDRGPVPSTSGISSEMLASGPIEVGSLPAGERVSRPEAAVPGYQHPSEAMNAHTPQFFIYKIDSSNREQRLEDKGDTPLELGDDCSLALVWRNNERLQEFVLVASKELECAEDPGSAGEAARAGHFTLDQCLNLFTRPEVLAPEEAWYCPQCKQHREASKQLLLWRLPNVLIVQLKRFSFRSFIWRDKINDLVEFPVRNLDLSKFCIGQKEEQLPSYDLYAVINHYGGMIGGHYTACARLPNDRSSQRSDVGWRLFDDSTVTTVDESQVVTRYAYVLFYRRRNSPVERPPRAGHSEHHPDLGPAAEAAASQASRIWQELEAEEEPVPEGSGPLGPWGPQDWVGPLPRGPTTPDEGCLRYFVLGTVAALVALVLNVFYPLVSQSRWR
In short: (§1)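 Labelled DUBs from HEK293T lysate were NeutrAvidin-enriched, digested with LysC and trypsin, and run by diaPASEF LC-MS/MS. Before that, each 495 µg sample in Tris/CHAPS/IGEPAL buffer with protease inhibitors was treated in triplicate with fragment at 200 µM or vehicle for 3 h, then with Biotin-Ahx-Ub-VS at 0.5 µM final for 1 h. Values are average log2 ratios of fragment over vehicle by unpaired t-test, based on global-median-normalised Spectronaut label-free quantities from proteins with ≥2 unique peptides.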

USP22 = target: T2, USP22 (UniProt Q9UPT9)
T2 sequence (whole entry): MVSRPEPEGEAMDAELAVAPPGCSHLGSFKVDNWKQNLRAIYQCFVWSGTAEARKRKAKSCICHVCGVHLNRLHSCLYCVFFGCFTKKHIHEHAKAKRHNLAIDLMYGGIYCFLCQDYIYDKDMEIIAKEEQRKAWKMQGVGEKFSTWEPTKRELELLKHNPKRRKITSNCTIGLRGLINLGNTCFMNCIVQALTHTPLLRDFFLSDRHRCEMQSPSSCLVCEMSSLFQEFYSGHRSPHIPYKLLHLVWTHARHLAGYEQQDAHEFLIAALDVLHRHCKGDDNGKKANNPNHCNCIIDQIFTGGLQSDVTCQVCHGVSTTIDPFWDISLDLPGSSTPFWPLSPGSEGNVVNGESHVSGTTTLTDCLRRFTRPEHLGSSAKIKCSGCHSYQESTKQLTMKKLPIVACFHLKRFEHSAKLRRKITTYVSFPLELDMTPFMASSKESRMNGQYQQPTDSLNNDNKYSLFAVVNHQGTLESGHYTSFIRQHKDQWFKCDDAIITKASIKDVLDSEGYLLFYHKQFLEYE
In short: as §1

USP24 = USP24 (UniProt Q9UPU5)
In short: as §1

USP25 = target: T3, USP25 (UniProt Q9UHP3)
T3 sequence (whole entry): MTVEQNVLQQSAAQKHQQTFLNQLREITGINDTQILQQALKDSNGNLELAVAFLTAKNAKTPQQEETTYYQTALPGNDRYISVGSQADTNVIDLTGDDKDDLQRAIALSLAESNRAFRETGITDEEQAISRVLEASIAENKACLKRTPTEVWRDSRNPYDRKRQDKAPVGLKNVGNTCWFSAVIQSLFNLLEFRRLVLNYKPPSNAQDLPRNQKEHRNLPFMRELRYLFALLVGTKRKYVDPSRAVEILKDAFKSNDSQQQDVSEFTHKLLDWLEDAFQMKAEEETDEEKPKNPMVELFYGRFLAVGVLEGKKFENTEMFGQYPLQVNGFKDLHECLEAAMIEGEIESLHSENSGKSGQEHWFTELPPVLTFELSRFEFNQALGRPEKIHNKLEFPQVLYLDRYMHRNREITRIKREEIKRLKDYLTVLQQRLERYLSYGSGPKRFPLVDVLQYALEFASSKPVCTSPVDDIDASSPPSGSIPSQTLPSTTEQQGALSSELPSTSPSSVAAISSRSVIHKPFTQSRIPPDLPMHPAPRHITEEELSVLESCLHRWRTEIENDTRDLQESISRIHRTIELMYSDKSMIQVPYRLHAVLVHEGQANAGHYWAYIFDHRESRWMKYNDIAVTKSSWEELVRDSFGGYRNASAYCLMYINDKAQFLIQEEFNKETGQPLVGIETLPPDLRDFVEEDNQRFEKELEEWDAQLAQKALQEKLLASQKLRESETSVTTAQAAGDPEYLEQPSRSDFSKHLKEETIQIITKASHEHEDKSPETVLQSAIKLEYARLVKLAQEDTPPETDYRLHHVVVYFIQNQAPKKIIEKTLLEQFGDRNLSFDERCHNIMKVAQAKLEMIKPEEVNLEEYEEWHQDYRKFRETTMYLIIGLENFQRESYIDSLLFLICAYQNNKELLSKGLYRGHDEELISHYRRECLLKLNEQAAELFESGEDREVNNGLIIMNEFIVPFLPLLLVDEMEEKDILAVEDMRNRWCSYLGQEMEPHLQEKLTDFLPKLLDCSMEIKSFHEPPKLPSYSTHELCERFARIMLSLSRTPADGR
In short: as §1

USP28 = target: T4, USP28 (UniProt Q96RU2)
T4 sequence (whole entry): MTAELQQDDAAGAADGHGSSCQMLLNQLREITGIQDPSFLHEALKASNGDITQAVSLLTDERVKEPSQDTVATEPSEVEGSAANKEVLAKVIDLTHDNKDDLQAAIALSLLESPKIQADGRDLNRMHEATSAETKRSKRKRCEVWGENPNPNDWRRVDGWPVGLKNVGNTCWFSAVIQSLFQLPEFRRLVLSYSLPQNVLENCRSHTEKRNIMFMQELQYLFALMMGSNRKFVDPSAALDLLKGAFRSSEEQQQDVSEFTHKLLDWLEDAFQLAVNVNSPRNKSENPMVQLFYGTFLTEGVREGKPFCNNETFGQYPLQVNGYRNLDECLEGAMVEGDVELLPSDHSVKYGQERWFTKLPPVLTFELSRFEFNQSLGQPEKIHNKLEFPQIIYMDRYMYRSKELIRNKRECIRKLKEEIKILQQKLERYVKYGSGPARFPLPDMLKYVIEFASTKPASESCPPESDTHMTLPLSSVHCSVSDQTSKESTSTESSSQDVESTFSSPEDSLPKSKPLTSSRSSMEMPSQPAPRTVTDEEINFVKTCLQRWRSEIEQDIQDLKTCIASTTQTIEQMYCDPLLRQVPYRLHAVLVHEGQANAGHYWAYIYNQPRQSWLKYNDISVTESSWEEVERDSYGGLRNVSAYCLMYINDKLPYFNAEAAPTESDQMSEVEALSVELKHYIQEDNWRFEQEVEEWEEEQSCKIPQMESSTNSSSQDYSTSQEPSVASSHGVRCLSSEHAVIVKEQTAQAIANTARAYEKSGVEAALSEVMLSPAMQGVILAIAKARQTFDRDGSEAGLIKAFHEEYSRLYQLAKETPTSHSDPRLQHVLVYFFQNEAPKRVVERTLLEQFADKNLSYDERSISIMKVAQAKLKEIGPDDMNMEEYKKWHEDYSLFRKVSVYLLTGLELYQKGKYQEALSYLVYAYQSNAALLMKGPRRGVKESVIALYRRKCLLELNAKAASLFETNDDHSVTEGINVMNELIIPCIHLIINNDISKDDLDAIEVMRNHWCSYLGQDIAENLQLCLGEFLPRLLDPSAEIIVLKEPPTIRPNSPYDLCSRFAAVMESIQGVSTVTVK
In short: as §1

Measured: log2 ratio of Biotin-Ahx-Ub-VS probe labelling

Chain of USP24 (Q9UPU5 whole entry): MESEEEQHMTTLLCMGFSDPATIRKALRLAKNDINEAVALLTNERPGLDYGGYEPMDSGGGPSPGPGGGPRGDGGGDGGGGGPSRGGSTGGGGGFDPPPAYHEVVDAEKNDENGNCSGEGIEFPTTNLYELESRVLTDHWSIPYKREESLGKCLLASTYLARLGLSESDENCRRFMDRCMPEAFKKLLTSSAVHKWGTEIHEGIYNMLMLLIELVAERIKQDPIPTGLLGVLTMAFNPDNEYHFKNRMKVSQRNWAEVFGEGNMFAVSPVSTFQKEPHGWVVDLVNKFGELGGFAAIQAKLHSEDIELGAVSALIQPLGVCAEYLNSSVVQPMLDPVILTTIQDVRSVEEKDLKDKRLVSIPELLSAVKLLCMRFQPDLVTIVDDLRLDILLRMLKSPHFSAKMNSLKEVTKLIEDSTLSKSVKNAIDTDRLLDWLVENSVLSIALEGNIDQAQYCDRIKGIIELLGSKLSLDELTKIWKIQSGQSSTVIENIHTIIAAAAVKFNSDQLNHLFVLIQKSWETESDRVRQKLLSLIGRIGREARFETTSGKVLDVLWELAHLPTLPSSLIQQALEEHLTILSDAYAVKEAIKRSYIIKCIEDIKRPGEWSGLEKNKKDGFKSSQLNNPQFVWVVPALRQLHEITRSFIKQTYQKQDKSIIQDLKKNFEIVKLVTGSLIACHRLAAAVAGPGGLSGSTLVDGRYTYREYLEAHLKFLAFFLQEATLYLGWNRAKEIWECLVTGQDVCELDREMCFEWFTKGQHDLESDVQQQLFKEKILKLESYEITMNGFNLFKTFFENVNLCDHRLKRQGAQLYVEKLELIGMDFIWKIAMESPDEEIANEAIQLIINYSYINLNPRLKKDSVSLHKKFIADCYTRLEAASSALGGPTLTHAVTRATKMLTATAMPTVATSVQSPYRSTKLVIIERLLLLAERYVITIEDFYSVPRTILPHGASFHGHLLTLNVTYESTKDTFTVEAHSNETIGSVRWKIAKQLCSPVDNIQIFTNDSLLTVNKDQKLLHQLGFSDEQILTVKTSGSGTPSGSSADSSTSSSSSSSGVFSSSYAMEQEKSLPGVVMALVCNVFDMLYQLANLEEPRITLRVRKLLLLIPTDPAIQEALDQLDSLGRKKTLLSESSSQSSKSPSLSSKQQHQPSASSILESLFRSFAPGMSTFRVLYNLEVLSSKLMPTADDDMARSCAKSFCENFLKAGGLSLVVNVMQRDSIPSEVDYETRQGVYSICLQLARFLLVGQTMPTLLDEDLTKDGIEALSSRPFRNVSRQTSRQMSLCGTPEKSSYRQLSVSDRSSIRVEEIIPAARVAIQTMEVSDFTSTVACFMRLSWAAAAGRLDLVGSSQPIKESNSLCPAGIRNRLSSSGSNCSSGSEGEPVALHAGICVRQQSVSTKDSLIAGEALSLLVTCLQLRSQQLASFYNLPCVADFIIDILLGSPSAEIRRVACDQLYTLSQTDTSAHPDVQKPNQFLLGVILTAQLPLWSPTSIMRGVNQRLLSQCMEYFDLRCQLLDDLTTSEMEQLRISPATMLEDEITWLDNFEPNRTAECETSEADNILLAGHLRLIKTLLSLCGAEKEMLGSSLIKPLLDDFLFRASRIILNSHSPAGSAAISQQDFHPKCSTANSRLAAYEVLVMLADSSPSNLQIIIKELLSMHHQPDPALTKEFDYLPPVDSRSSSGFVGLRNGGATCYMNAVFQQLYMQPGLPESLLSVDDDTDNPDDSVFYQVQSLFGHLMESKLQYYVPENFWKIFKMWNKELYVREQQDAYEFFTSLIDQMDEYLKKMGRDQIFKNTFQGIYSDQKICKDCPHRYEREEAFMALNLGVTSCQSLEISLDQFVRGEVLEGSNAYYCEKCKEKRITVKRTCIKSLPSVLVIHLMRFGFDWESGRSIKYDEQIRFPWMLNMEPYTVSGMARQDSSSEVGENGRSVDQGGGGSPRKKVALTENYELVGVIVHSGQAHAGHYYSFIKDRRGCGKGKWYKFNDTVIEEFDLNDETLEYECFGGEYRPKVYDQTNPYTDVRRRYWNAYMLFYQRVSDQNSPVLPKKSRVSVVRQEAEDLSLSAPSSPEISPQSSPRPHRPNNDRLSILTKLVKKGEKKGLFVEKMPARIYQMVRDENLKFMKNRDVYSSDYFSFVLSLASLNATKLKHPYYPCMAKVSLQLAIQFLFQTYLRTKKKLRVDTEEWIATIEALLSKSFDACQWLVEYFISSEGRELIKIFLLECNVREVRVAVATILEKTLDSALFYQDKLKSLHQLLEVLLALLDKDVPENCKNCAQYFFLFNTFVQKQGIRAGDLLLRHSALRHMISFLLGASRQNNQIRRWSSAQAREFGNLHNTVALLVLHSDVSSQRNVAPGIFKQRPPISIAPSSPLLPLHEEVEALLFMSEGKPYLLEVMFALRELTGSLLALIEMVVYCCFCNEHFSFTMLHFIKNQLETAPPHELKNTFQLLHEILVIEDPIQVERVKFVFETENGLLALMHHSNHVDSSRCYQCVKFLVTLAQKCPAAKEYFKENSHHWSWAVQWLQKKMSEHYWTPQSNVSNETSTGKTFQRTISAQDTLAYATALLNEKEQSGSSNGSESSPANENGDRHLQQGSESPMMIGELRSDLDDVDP

CCc1c[nH]c(CNC(=O)CCl)n1.Cl
inactive: USP19 -0.279 | USP22 -0.0631 | USP24 -0.668 | USP25 -0.182 | USP28 -0.44
